In PubChem BioAssay (NCI) one finds growth inhibition data, which are given here for eight compounds.

Values joined by “and” are separate entries in the source; they are usually repeats but may differ in a detail not shown here. Identical values can stand only once. This is part of a sample that, as a whole, favours compounds with a hit. Of some 79,000 tested, about 15% had one in any assay. Some structures have more than one record in an assay (separate samples or runs), and their calls can disagree. Active and inactive are the calls of the source. No stated cut-off is given here; in the data, active means growth inhibition above about 70%; inactive means the rest.

A short description of experiment [1]: NCI Yeast Anticancer Drug Screen. Data for the rad50 strain (AID 155).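 Further: 0% = growth of vehicle-only cultures of the same strain.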 The following applies: S. cerevisiae rad50 strain growth inhibition, stronger effect = higher value. The procedure, abridged: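 Genetically altered yeast (DNA repair pathway); compound treatment; growth inhibition vs vehicle ctrl.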
A short description of experiment [2]: NCI Yeast Anticancer Drug Screen. Data for the mec2-1 strain (AID 157). The following applies: S. cerevisiae mec2-1 strain, stronger effect = higher value. The procedure, abridged: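 Using mec2-1 yeast: add compound, measure growth, express inhibition versus vehicle-treated cultures.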
Experiment [3] in a line: NCI Yeast Anticancer Drug Screen. Data for the sgs1 mgt1 strain (AID 161).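 Further: 0% = growth of cultures given vehicle only.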 The following applies: S. cerevisiae sgs1 mgt1 strain, stronger effect = higher value. The procedure, abridged: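 Percent growth inhibition was derived by comparing compound-exposed mutant yeast with vehicle-exposed cultures. The strain carries alterations in DNA damage repair.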
A short description of experiment [4]: NCI Yeast Anticancer Drug Screen. Data for the cln2 rad14 strain (AID 165).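 Further: 0% = growth equal to vehicle treated cultures.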 Conditions: S. cerevisiae cln2 rad14 strain, stronger effect = higher value. The procedure, abridged:
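Yeast strain cln2 rad14, bearing defects in cell cycle control and DNA repair, serves as the test system; values reflect growth inhibition compared with vehicle.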

The nature of experiment [5]: NCI Yeast Anticancer Drug Screen. Data for the bub3 strain (AID 167). The following applies: S. cerevisiae bub3 mutant strain, stronger effect = higher value. The procedure, abridged:
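Yeast carrying a defined mutation is treated with each compound, and growth is compared with that of vehicle-exposed cells to give inhibition.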

A short description of experiment [6]: NCI Yeast Anticancer Drug Screen. Data for the mlh1 rad18 strain (AID 175). Conditions: S. cerevisiae mlh1 rad18 strain growth inhibition, stronger effect = higher value. The procedure, abridged: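 Steps: expose repair-defective yeast to compound; measure growth; express inhibition against vehicle-treated controls.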
Setting [7] is: at 5.0 µM (retest, dose inferred, filed as 0.5).
The mark [8] stands for this setting: at 50.0 µM (retest, dose inferred, filed as 5.0).

For `CN=c1sc2nc(C#N)c(C#N)nc2n1C`, the growth inhibition in experiment [1] (setting [7]) is -15% (inactive); in experiment [1] (setting [8]), 44% (inactive); in experiment [1] (at 50.0 µM) it was 85.3% (active); in experiment [2] (setting [7]), -8% (inactive); in experiment [2] (setting [8]) it was 61% (inactive); in experiment [2] (at 50.0 µM) it was 40.1% (inactive). For the same compound, the growth inhibition in experiment [3] (setting [7]) is -23% (inactive); in experiment [3] (setting [8]), 35% (inactive); in experiment [3] (at 50.0 µM), 75.3% (active); in experiment [4] (setting [7]), 2% (inactive); in experiment [4] (setting [8]), 23% (inactive); in experiment [4] (at 50.0 µM) it was 63.1% (inactive). The growth inhibition was -22% (inactive) in experiment [5] (setting [7]); 69% (inactive) in experiment [5] (setting [8]); 89.8% (active) in experiment [5] (at 50.0 µM); -8% (inactive) in experiment [6] (setting [7]); 58% (inactive) in experiment [6] (setting [8]); 81.5% (active) in experiment [6] (at 50.0 µM).
With `CC(C)CCC[C@@H](C)[C@H]1CC[C@H]2[C@@H]3CC=C4N5CCCN=C5CC[C@]4(C)[C@H]3CC[C@]12C`, the growth inhibition in experiment [1] (setting [7]) was 2% (inactive); in experiment [1] (setting [8]), 98% (active); in experiment [1] (at 50.0 µM) it was 98% (active); in experiment [2] (setting [7]), -20% (inactive); in experiment [2] (setting [8]), 99% (active); in experiment [2] (at 50.0 µM), 98.7% (active). Further, the growth inhibition was -15% (inactive) in experiment [3] (setting [7]); 89% (active) in experiment [3] (setting [8]); 98.5% (active) in experiment [3] (at 50.0 µM); 0% (inactive) in experiment [4] (setting [7]); 54% (inactive) in experiment [4] (setting [8]); 98.2% (active) in experiment [4] (at 50.0 µM). Further, the growth inhibition in experiment [5] (setting [7]) is 0% (inactive); in experiment [5] (setting [8]), 97% (active); in experiment [5] (at 50.0 µM) it was 98.2% (active); in experiment [6] (setting [7]) it was -8% (inactive); in experiment [6] (setting [8]), 98% (active); in experiment [6] (at 50.0 µM), 97.9% (active).
`O=[N+]([O-])c1cccc2nc3ccccc3c(NCCN(CCO)CCO)c12`: the growth inhibition in experiment [1] (setting [7]) is 81% (active); in experiment [1] (setting [8]), 94% (active); in experiment [1] (at 50.0 µM) it was 71% (active); in experiment [2] (setting [7]) it was 88% (active); in experiment [2] (setting [8]), 98% (active); in experiment [2] (at 50.0 µM), 73.4% (active). For the same compound, the growth inhibition is 91% (active) in experiment [3] (setting [7]); 98% (active) in experiment [3] (setting [8]); 52.5% (inactive) in experiment [3] (at 50.0 µM); 95% (active) in experiment [4] (setting [7]); 99% (active) in experiment [4] (setting [8]); 84.8% (active) in experiment [4] (at 50.0 µM). In addition, the growth inhibition in experiment [5] (setting [7]) is 79% (active); in experiment [5] (setting [8]), 99% (active); in experiment [5] (at 50.0 µM), -17.6% (inactive); in experiment [6] (setting [7]) it was 90% (active); in experiment [6] (setting [8]), 96% (active); in experiment [6] (at 50.0 µM), 58% (inactive).
In the case of `Cc1cc2c(c(Br)c1O)Oc1c(cc(C)c(O)c1Br)C21OC(=O)c2ccccc21`, the growth inhibition in experiment [1] (setting [7]) is 52% (inactive); in experiment [1] (setting [8]), 98% (active); in experiment [1] (at 50.0 µM) it was 90.7% (active); in experiment [2] (setting [7]) it was 42% (inactive); in experiment [2] (setting [8]), 99% (active); in experiment [2] (at 50.0 µM) it was 93% (active). Besides, the growth inhibition in experiment [3] (setting [7]) is 55% (inactive); in experiment [3] (setting [8]), 99% (active); in experiment [3] (at 50.0 µM) it was 92.6% (active); in experiment [4] (setting [7]) it was 36% (inactive); in experiment [4] (setting [8]), 98% (active); in experiment [4] (at 50.0 µM), 92.5% (active). Further, the growth inhibition in experiment [5] (setting [7]) was 52% (inactive); in experiment [5] (setting [8]), 99% (active); in experiment [5] (at 50.0 µM) it was 91% (active); in experiment [6] (setting [7]), 77% (active); in experiment [6] (setting [8]), 98% (active); in experiment [6] (at 50.0 µM) it was 90% (active).
Turning to `COc1cccc(OCCC#N)c1`, the growth inhibition in experiment [1] (setting [7]) was 2% (inactive); in experiment [1] (setting [8]), 27% (inactive); in experiment [1] (at 50.0 µM), -6.7% (inactive) and 72.8% (active); in experiment [2] (setting [7]) it was -1% (inactive); in experiment [2] (setting [8]), 0% (inactive); in experiment [2] (at 50.0 µM) it was 4.05% (inactive) and 4.85% (inactive). The growth inhibition in experiment [3] (setting [7]) is -1% (inactive); in experiment [3] (setting [8]) it was 12% (inactive); in experiment [3] (at 50.0 µM), -5.2% (inactive) and 31.4% (inactive); in experiment [4] (setting [7]), -7% (inactive); in experiment [4] (setting [8]) it was -1% (inactive); in experiment [4] (at 50.0 µM), -34.8% (inactive) and 20.4% (inactive). Further, the growth inhibition in experiment [5] (setting [7]) was -6% (inactive); in experiment [5] (setting [8]), -5% (inactive); in experiment [5] (at 50.0 µM), -8.35% (inactive) and -22.1% (inactive); in experiment [6] (setting [7]) it was 4% (inactive); in experiment [6] (setting [8]), 19% (inactive); in experiment [6] (at 50.0 µM), -1.9% (inactive) and 44.9% (inactive).
Turning to `c1ccc(-c2conc2-c2ccccc2)cc1`, the growth inhibition in experiment [1] (setting [7]) is -22% (inactive); in experiment [1] (setting [8]), 95% (active); in experiment [1] (at 50.0 µM) it was 60.8% (inactive); in experiment [2] (setting [7]) it was -7% (inactive); in experiment [2] (setting [8]) it was 91% (active); in experiment [2] (at 50.0 µM) it was 19.1% (inactive). Besides, the growth inhibition in experiment [3] (setting [7]) is 9% (inactive); in experiment [3] (setting [8]), 90% (active); in experiment [3] (at 50.0 µM), 31.4% (inactive); in experiment [4] (setting [7]), -32% (inactive); in experiment [4] (setting [8]), 68% (inactive); in experiment [4] (at 50.0 µM) it was -2.5% (inactive). The growth inhibition was -20% (inactive) in experiment [5] (setting [7]); 92% (active) in experiment [5] (setting [8]); 54% (inactive) in experiment [5] (at 50.0 µM); -10% (inactive) in experiment [6] (setting [7]); 95% (active) in experiment [6] (setting [8]); 71.3% (active) in experiment [6] (at 50.0 µM).
Take `O=C1CSC(=S)N1c1ccc(Cl)c(C(F)(F)F)c1`: the growth inhibition is -1% (inactive) in experiment [1] (setting [7]); 36% (inactive) in experiment [1] (setting [8]); 97.5% (active) in experiment [1] (at 50.0 µM); 0% (inactive) in experiment [2] (setting [7]); 11% (inactive) in experiment [2] (setting [8]); 97.7% (active) in experiment [2] (at 50.0 µM). Besides, the growth inhibition in experiment [3] (setting [7]) is 6% (inactive); in experiment [3] (setting [8]) it was 97% (active); in experiment [3] (at 50.0 µM), 98.9% (active); in experiment [4] (setting [7]), -4% (inactive); in experiment [4] (setting [8]), -10% (inactive); in experiment [4] (at 50.0 µM), 58.4% (inactive). Further, the growth inhibition in experiment [5] (setting [7]) is -6% (inactive); in experiment [5] (setting [8]) it was 56% (inactive); in experiment [5] (at 50.0 µM) it was 98.5% (active); in experiment [6] (setting [7]), 11% (inactive); in experiment [6] (setting [8]), 95% (active); in experiment [6] (at 50.0 µM), 98.3% (active).
`COC(=O)c1ccc(O)c(OC)c1`: the growth inhibition in experiment [1] (setting [7]) is -1% (inactive); in experiment [1] (setting [8]), -5% (inactive); in experiment [1] (at 50.0 µM), -25.2% (inactive); in experiment [2] (setting [7]), 1% (inactive); in experiment [2] (setting [8]), -3% (inactive); in experiment [2] (at 50.0 µM) it was -2.35% (inactive). In addition, the growth inhibition in experiment [3] (setting [7]) is 0% (inactive); in experiment [3] (setting [8]) it was -1% (inactive); in experiment [3] (at 50.0 µM), -8.9% (inactive); in experiment [4] (setting [7]) it was -2% (inactive); in experiment [4] (setting [8]), 2% (inactive); in experiment [4] (at 50.0 µM), 28.1% (inactive). For the same compound, the growth inhibition is 12% (inactive) in experiment [5] (setting [7]); 27% (inactive) in experiment [5] (setting [8]); 12.8% (inactive) in experiment [5] (at 50.0 µM); -4% (inactive) in experiment [6] (setting [7]); -3% (inactive) in experiment [6] (setting [8]); 9.5% (inactive) in experiment [6] (at 50.0 µM).
